{"source": "PubChem BioAssay (NCATS)", "key": {"[1]": {"target": "Peroxisome proliferator-activated receptor delta (Homo sapiens) (UniProt Q03181)", "sequence (Q03181 whole entry, looked up)": "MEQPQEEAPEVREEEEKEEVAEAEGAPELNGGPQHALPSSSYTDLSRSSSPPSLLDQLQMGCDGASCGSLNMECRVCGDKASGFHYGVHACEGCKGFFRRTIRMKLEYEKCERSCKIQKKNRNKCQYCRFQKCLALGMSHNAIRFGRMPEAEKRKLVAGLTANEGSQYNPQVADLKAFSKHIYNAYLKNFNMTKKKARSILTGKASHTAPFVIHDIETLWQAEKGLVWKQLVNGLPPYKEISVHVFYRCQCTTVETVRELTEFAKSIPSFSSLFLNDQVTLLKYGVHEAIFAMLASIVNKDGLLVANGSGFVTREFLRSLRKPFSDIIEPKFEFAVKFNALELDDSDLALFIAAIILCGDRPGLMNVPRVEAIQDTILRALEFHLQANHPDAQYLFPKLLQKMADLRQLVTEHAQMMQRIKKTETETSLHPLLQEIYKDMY", "assay": "qHTS assay for small molecule antagonists of peroxisome proliferator-activated receptor delta signaling (AID 588535; active means well fitted inhibition curve with a large enough effect in the signal ratio, with a control signal flat, not every such curve was filed as active; the % refers to the signal ratio)", "how_it_was_run": "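Antagonist-mode qHTS using GeneBLAzer PPAR-delta-UAS-bla HEK293T cells; compound exposure 18 hrs at 37 C over a titration. Ratiometric CCF4 fluorescence at 460/530 nm; concentration-response points fitted to the Hill equation.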"}, "[2]": {"target": "Vitamin D3 receptor (Homo sapiens) (UniProt P11473)", "sequence (P11473 whole entry, looked up)": "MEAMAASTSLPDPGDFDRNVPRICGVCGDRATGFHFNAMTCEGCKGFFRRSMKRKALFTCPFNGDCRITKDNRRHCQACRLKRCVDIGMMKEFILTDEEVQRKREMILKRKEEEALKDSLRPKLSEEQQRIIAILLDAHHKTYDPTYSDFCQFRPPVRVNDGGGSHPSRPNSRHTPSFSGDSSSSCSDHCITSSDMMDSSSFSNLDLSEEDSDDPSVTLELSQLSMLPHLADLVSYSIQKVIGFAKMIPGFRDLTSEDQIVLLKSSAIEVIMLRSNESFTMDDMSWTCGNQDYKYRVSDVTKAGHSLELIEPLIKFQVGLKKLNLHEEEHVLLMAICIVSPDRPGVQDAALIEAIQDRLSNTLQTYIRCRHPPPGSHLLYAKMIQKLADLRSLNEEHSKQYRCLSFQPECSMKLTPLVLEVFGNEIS", "assay": "qHTS assay for small molecule antagonists of vitamin D receptor signaling (AID 588541);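 further: receptor activated by calcitriol during compound treatment; series mostly up to about 77 µM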", "how_it_was_run": "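Antagonist-mode beta-lactamase reporter assay: HEK293T VDR-UAS-bla cells were exposed to titrated compound alongside 1-alpha,25-dihydroxyvitamin D3 at 3 nM final for 16 h. Values were normalized to the 50 nM agonist control and DMSO basal, with IC50 and efficacy from Hill equation fits.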"}, "[3]": {"target": "Vitamin D3 receptor (Homo sapiens) (UniProt P11473)", "assay": "qHTS assay for small molecule agonists of vitamin D receptor signaling (AID 588543)", "how_it_was_run": "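qHTS in agonist mode: compound titrations stimulate a VDR-driven β-lactamase reporter in HEK293T cells over 16 h at 37 °C. Response normalized to 50 nM 1α,25-dihydroxyvitamin D3 = 100%, DMSO = 0%; Hill fitting gives EC50 and maximal response.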"}, "[4]": {"assay": "qHTS assay for small molecule agonists of retinoid X receptor alpha signaling (AID 588544)", "conditions": "HEK293T RXRa-UAS-bla, beta-lactamase reporter, 18 h; 530 nm emission"}, "[5]": {"target": "Thyroid hormone receptor beta (Homo sapiens) (UniProt P10828)", "sequence (P10828 whole entry, looked up)": "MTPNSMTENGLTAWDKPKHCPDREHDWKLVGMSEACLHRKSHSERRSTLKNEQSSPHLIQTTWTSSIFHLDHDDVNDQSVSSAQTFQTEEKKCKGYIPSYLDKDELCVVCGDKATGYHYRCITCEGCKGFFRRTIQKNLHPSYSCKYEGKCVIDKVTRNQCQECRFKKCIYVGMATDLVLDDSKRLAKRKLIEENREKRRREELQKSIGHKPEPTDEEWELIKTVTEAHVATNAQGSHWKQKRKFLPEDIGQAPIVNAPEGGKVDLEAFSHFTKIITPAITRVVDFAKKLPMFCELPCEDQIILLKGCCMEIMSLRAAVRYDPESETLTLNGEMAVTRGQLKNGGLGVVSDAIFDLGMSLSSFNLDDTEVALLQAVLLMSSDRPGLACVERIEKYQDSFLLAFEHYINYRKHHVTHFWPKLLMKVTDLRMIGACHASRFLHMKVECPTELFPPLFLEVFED", "assay": "qHTS assay for small molecule agonists of thyroid hormone receptor beta signaling (AID 588545)", "how_it_was_run": "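Beta-lactamase reporter activity under TR response element control is measured in HEK 293 cells after 18 hrs compound exposure. Signal is ratiometric CCF4 fluorescence, 460/530 nm.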"}, "[6]": {"assay": "qHTS assay for small molecule antagonists of retinoid X receptor alpha signaling (AID 588546; active means well fitted inhibition curve with a large enough effect in the signal ratio, with a control signal flat, not every such curve was filed as active; the % refers to the signal ratio)", "conditions": "HEK293T RXRa-UAS-bla, beta-lactamase ratio, antagonist mode; measured here: W530 green channel, cytotoxicity proxy", "how_it_was_run": "(§1)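 Beta-lactamase reporter inhibition, read as CCF4 fluorescence ratio (ex 405, em 460/530 nm) after 2 h at RT. HEK293T UAS-bla cells, 2500/well, were stimulated with 9-cis-RA at 500 or 100 nM final alongside test compound for 18 h at 37 C.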"}, "[7]": {"target": "Retinoic acid receptor RXR-alpha (Homo sapiens) (UniProt P19793)", "sequence (P19793 whole entry, looked up)": "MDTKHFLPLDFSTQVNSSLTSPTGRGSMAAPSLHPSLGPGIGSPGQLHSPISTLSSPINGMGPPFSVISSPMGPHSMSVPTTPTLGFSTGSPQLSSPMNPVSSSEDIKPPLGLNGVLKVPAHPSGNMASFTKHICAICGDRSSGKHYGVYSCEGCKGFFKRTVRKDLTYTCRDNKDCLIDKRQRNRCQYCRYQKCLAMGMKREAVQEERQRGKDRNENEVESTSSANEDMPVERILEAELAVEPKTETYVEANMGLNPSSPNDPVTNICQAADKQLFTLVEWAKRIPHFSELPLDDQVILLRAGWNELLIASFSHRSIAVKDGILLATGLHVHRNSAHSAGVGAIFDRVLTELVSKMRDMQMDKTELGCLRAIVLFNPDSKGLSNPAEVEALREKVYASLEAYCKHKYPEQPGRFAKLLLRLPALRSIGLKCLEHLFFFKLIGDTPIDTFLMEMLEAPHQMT", "assay": "qHTS assay for small molecule antagonists of retinoid X receptor alpha signaling (AID 588546)", "conditions": "HEK293T RXRa-UAS-bla, beta-lactamase ratio, antagonist mode", "how_it_was_run": "as §1"}, "[8]": {"target": "Thyroid hormone receptor beta (Homo sapiens) (UniProt P10828)", "assay": "qHTS assay for small molecule antagonists of thyroid hormone receptor beta signaling (AID 588547; active means well fitted inhibition curve with a large enough effect in the signal ratio, with a control signal flat, not every such curve was filed as active; the % refers to the signal ratio)", "conditions": "TR-UAS-bla HEK293, beta-lactamase ratio, antagonist mode, 18 h", "how_it_was_run": "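Inhibition of T3-driven (0.4nM final) beta-lactamase reporter activity was measured over 0.59 nM to 92 uM compound after 18 h at 37 C. The cells were GripTite HEK293 TR-UAS-bla in charcoal/dextran-stripped serum, with CCF4 ratio read-out and IC50 from Hill fits.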"}, "[9]": {"assay": "qHTS assay for small molecule agonists of the antioxidant response element (ARE) signaling pathway (AID 651741; active means well fitted activation curve with a large enough effect in the signal ratio; the % refers to the signal ratio)", "how_it_was_run": "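Agonist activity is measured as ARE-driven beta-lactamase expression in a stable HepG2 reporter line, using 16 h compound treatment at 37 C and a FRET substrate fluorescence readout after 2 h.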"}, "[10]": {"assay": "qHTS assay for small molecule activators of the nuclear factor-kappa B (NF-kB) signaling pathway (AID 651749; active means well fitted activation curve with a large enough effect in the signal ratio; the % refers to the signal ratio)", "conditions": "NF-kB-bla ME-180 cells, beta-lactamase FRET ratio, 16 h; stronger effect = higher value", "how_it_was_run": "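FRET-based beta-lactamase detection in ME-180 cells reports NF-kB response-element-driven transcription following overnight (16 hr) compound treatment.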"}, "[11]": {"assay": "qHTS assay for small molecule disruptors of the mitochondrial membrane potential - 1 hr assay (AID 651754)", "how_it_was_run": "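In this qHTS format, a 1 hr compound treatment of HepG2 cells precedes Mito-MPS staining, and membrane potential is judged from aggregate (red) against monomer (green) fluorescence intensity.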"}, "[12]": {"assay": "qHTS assay for small molecule disruptors of the mitochondrial membrane potential - 5 hr assay (AID 651755)", "how_it_was_run": "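Membrane-potential dye readout: red aggregate (540 ex/590 em) versus green monomer (490 ex/535 em) fluorescence after 30 min dye loading, following 5 hr compound exposure at 37C of overnight-plated HepG2 cells.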"}, "[13]": {"target": "Tumor necrosis factor (Homo sapiens) (UniProt P01375)", "sequence (P01375 whole entry, looked up)": "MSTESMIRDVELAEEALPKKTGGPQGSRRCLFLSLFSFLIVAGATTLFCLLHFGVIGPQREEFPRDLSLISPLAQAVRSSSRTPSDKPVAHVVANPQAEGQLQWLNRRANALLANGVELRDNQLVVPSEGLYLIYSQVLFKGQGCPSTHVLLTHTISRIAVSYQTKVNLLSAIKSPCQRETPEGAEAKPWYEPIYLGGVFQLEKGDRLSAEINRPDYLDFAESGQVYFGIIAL", "assay": "qHTS assay to identify small molecules that stimulate Tumor Necrosis Factor-alpha (TNF-alpha) secretion (AID 651757; active means well fitted curve in the direction sought with a large enough effect in the signal ratio; the % refers to the signal ratio)", "how_it_was_run": "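Using 3000 THP-1 cells per well, compounds and controls were applied for 17 hrs at 37 C. Detection followed with two labeled anti-TNF-alpha antibodies (cryptate donor, XL665 acceptor) for 3 hr at room temperature, measured by TR-FRET.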"}, "[14]": {"assay": "qHTS assay to identify small molecules that stimulate interleukin-8 (IL-8) secretion (AID 651758; active means well fitted activation curve with a large enough effect in the signal ratio; the % refers to the signal ratio)", "how_it_was_run": "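Secreted IL-8 measured homogeneously by TR-FRET (two labelled anti-IL-8 antibodies, 1-3 h at room temperature) after a 16 h, 37 C compound treatment of THP-1 cells at 2000 cells/well.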"}, "[15]": {"target": "Peroxisome proliferator-activated receptor alpha (Homo sapiens) (UniProt Q07869)", "sequence (Q07869 whole entry, looked up)": "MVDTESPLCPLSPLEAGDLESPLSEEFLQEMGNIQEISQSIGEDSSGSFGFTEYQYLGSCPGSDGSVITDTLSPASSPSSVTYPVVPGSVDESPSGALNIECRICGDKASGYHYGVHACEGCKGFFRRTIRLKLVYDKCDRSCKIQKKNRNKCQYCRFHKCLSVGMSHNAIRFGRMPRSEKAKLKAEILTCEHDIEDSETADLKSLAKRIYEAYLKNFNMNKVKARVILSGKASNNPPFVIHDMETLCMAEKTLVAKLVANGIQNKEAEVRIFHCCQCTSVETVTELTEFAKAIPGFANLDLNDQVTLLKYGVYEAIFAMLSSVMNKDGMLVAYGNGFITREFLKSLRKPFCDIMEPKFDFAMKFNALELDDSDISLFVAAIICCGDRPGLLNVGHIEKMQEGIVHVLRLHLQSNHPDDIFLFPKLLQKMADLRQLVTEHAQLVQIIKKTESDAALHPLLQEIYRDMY", "assay": "qHTS assay for small molecule agonists of the peroxisome proliferator-activated receptor alpha (PPARalpha) signaling pathway (AID 651778; active means well fitted curve in the direction sought with a large enough effect; an effect the other way counts as inactive or inconclusive)", "conditions": "PathHunter PPARalpha complementation, chemiluminescence, 6 h; max response: stronger effect = higher value", "how_it_was_run": "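Chemiluminescence from complemented enzyme reported PPARalpha activation in cells after 6 hr of compound treatment at 37 C. The detection reagent was incubated for 60 min at room temperature, and compounds were scored as agonists.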"}, "[16]": {"target": "Nuclear receptor ROR-gamma (Homo sapiens) (UniProt P51449)", "sequence (P51449 whole entry, looked up)": "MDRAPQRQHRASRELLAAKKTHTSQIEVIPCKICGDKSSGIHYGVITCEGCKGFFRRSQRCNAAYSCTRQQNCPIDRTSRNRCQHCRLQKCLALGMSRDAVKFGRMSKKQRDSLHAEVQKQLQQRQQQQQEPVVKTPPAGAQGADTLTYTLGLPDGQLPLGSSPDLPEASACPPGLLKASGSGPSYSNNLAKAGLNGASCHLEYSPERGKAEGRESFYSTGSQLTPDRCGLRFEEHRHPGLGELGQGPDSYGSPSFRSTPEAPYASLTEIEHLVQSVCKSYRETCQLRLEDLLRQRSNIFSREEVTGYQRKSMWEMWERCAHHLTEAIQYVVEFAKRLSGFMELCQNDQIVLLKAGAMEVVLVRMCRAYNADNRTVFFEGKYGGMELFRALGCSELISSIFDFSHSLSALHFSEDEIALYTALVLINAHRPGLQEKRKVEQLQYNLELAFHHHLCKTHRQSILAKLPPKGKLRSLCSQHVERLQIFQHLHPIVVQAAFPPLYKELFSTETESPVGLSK", "assay": "qHTS assay for small molecule antagonists of the retinoid-related orphan receptor gamma (ROR-gamma) signaling pathway (AID 651802; active means well fitted curve in the direction sought with a large enough effect; an effect the other way counts as inactive or inconclusive)", "how_it_was_run": "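Doxycycline-induced reporter activity in engineered CHO cells (TET-inducible ROR, RORE-LUC) was measured by luminescence after 16hr compound exposure at 37C.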"}, "[17]": {"assay": "qHTS assay for small molecule agonists of the antioxidant response element (ARE) signaling pathway measured by Nrf2-dependant transcriptional activity - cell viability counter screen (AID 720653; active means well fitted curve in the direction sought with a large enough effect in the repeat runs; an effect the other way counts as inactive or inconclusive)", "conditions": "ARE-bla HepG2 viability, CellTiter-Glo ATP luminescence, 16 h; max response: stronger effect = lower value", "how_it_was_run": "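Cytotoxicity counter screen: intracellular ATP quantified by CellTiter-Glo luminescence in the same ARE-bla HepG2 plates, after 16 h compound exposure and a 2 h beta-lactamase substrate step.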"}, "[18]": {"assay": "qHTS assay for cell viability of HEK293 cells (AID 743288; active means well fitted curve in the direction sought with a large enough effect; an effect the other way counts as inactive or inconclusive)", "conditions": "ATP luminescence (CellTiter-Glo), 18 h; max response: stronger effect = lower value", "how_it_was_run": "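Quantitative high-throughput screen: compounds were pinned onto parental HEK293 cells (2,000 per well) after a minimum 5 h settling at 37 C, incubated 18 h at 37 C, and intracellular ATP measured by luciferase luminescence.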"}, "[19]": {"assay": "qHTS assay for cell viability of the p53RE-bla HCT-116 cell line (AID 743292; active means well fitted curve in the direction sought with a large enough effect; an effect the other way counts as inactive or inconclusive)", "how_it_was_run": "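CellSensor p53RE-bla HCT-116 cells, 4,000/well, preincubated 5 h at 37 C, then exposed to compounds in DMSO for 16 h at 37 C. Viability read as CellTiter-Glo luminescence (intracellular ATP) after 30 min at room temperature.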"}, "[20]": {"target": "Nuclear receptor subfamily 1 group I member 2 (Rattus norvegicus) (UniProt Q9R1A7)", "sequence (Q9R1A7 whole entry, looked up)": "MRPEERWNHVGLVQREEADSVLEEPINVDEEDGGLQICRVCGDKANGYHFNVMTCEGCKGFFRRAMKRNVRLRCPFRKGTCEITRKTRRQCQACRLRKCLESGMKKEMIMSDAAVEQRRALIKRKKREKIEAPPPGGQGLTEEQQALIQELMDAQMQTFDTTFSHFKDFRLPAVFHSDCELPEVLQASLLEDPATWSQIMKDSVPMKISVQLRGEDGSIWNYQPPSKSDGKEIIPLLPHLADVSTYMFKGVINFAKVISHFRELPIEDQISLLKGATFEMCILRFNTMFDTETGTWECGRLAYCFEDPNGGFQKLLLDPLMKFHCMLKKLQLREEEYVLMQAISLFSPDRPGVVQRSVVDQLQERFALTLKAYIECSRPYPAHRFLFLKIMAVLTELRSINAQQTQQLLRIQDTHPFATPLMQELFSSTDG", "assay": "qHTS assay for small molecule activators of the rat pregnane X receptor (rPXR) signaling pathway (AID 651751; call rule not given here)", "conditions": "rPXR reporter cells, luciferase (One-Glo), 24 h"}, "[21]": {"assay": "qHTS assay for small molecule activators of the human pregnane X receptor (PXR) signaling pathway (AID 720659; call rule not given here)"}}, "note": "Where “and” joins values, the source holds several entries; their conditions need not be identical. Identical values can stand only once. Inconclusive results are not listed. A call without a number means that no potency is given here. Calls of active or inactive are those of the source. Unless noted, the call rests on the fitted dose curve. Wherever activity change % (negative = inhibition) is given: series mostly up to about 77 µM.", "data": [{"compound": "O=C=Nc1ccc(Cc2ccc(N=C=O)cc2)cc1", "values": [{"measurement": "outcome", "setting": "[1]", "result": "inactive"}, {"measurement": "Potency", "setting": "[2]", "result": "inactive"}, {"measurement": "outcome", "setting": "[3]", "result": "inactive"}, {"measurement": "max response", "setting": "[4]", "result": "-1.3% and -4.07%"}, {"measurement": "outcome", "setting": "[5]", "result": "inactive"}, {"measurement": "max response", "setting": "[6]", "result": "-3.54% and -5.83%"}, {"measurement": "max response", "setting": "[7]", "result": "9.21% (inactive) and 0.991% (inactive)"}, {"measurement": "activity change % (negative = inhibition)", "setting": "[8]", "result": "-3.37% (inactive) and 10% (inactive)"}, {"measurement": "Potency", "setting": "[9]", "result": "inactive"}, {"measurement": "activation", "setting": "[10]", "result": "0.0924% (inactive)"}, {"measurement": "Potency", "setting": "[11]", "result": "inactive"}, {"measurement": "Potency", "setting": "[12]", "result": "inactive"}, {"measurement": "outcome", "setting": "[13]", "result": "inactive"}, {"measurement": "outcome", "setting": "[14]", "result": "inactive"}, {"measurement": "max response", "setting": "[15]", "result": "-0.535% (inactive) and -0.74% (inactive)"}, {"measurement": "Potency", "setting": "[16]", "result": "inactive"}, {"measurement": "max response", "setting": "[17]", "result": "-1.3% (inactive) and -0.206% (inactive)"}, {"measurement": "max response", "setting": "[18]", "result": "9.46% (inactive) and -11.9% (inactive)"}, {"measurement": "Potency", "setting": "[19]", "result": "inactive"}, {"measurement": "max response", "setting": "[20]", "result": "1.83% (inactive) and 4.61% (inactive)"}, {"measurement": "outcome", "setting": "[21]", "result": "inactive"}]}]}
